# Screens: PubChem, National Center for Advancing Translational Sciences (NCATS)
# An excerpt weighted towards active compounds, which were near 1.8% of everything screened.
# Pin1 inh = qHTS Assay to Find Inhibitors of Pin1. Pin1 FP peptide displacement, HiFluor488, 10 min. Potency, µM (top dose mostly 115 µM), for inactives: top-dose activity, negative = inhibition, hits mostly inhibitors. 390,000 compounds, 0.009% hits. AID 504891, 2011; active means well fitted inhibition curve with a large enough effect in the polarisation, with a control signal flat, not every such curve was filed as active; inconclusive means small, poorly fitted or top-dose-only effect, or effect the other way, or a change in a side signal; inactive means no such curve, though single readings can be large or run the other way; the % refers to the polarisation; further: on the % scale 0 is the no-effect control and ±100 the full control effect
# Target sequence (Q13526 whole entry, looked up): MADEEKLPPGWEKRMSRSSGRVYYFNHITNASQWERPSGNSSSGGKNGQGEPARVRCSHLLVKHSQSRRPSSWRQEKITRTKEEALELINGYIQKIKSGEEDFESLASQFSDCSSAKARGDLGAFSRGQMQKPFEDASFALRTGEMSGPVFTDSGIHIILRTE
# GLP1R ag = qHTS of GLP-1 Receptor Agonists. 380,000 compounds, 0.007% hits. HEK293 GLP-1R CRE-luciferase, luminescence, 4-6 h; cells express a hypersensitive GLP-1R form. Potency, µM (titrated, usually from 45.6 µM), for the others: at the top dose activation, most hits filed as activators; further: % of control where 0% means no effect
# GLP1R inv ag = qHTS of GLP-1 Receptor Inverse Agonists (Inhibition Mode). Glucagon-like peptide 1 receptor (Homo sapiens), P43220. HEK293 GLP-1R CRE-luciferase, luminescence, 24 h; GLP-1R form is constitutively active. Potency, µM (titrated, usually from 38.3 µM), without a hit: top-dose activity change, negative = inhibition, actives largely listed as inhibitors. 410,000 compounds, 1.6% hits. AID 624417, 2012; further: on the % scale 0 is the no-effect control and ±100 the full control effect; nearly all actives have a fitted effect of over 55% in size
#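 Inverse agonism was detected as reduced cAMP-driven luciferase luminescence after 24 h compound treatment. The cells were HEK293 clones expressing constitutively active human GLP-1R with the reporter. Reporter-only and GPR119 cell lines served as counterscreen controls.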
# Tb PGK inh = qHTS Assay to Find Inhibitors of Phosphoglycerate Kinase; Phosphoglycerate kinase, glycosomal (Trypanosoma brucei brucei), P07378; PGK/GAPDH coupled, Kinase-Glo luminescence, 60 min; Potency, µM (doses to about 57.5 µM), for inactives: at the top dose activity change, negative = inhibition, hits mostly inhibitors; 380,000 compounds, 0.043% hits; AID 602233, 2012; further: on the % scale 0 is the no-effect control and ±100 the full control effect; nearly all actives have a fitted effect of over 60% in size
# Target sequence (P07378 whole entry, looked up): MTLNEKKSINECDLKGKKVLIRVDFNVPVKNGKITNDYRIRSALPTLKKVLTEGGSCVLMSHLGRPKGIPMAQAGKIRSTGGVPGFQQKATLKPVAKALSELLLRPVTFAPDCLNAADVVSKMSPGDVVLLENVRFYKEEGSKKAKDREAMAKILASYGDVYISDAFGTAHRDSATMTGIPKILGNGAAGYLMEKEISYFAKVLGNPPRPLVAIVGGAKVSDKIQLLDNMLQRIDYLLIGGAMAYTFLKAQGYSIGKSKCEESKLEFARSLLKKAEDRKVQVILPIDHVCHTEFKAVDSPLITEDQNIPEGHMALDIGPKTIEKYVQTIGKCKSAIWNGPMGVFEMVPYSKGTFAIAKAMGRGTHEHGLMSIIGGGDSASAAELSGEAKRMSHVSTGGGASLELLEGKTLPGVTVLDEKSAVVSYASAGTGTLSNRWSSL
#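 Luminescent ATP detection (Kinase-Glo Plus) follows a 60-minute room-temperature incubation, with wells lacking PGK as controls. Buffer: 100 mM TEA (pH 7.6), 5 mM MgCl2, 0.01% Tween-20. Coupling enzyme GAPDH (100 nM final) supplies unstable 1,3-BPG in-well.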
# Tb PFK block = qHTS Assay to Find Inhibitors of T. brucei phosphofructokinase; 330,000 compounds, 0.17% hits; Potency, µM (doses to about 57.5 µM), inactives show at the top dose activity, negative = inhibition, usual class: inhibitors; ATP-dependent 6-phosphofructokinase (Trypanosoma brucei brucei), O15648; T. brucei PFK, ADP-Glo luminescence;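 further: 0% = uninhibited 1x PFK enzyme wells and -100% = no-enzyme wells; nearly all actives have a fitted effect of over 60% in size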
#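 Compounds were pin-transferred as a titration series up to 57 uM into substrate buffer (0.5 mM F6P, 0.1 mM ATP, pH 8.0), then 1.25 nM PFK was added and reactions ran 45 min before ADP-Glo detection.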
# HEK293 tox = qHTS of GLP-1 Receptor Inverse Agonists: Cytotox Screen | HEK293 cAMP-luciferase reporter cells, luminescence, 24 h | Potency, µM (titrated, usually from 38.3 µM), without a hit: top-dose activity change, negative = inhibition, hits mostly inhibitors | 410,000 compounds, 0.13% hits | AID 624418, 2012;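 further: loss of luciferase light is scored as toxicity; on the % scale 0 is the no-effect control and ±100 the full control effect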
#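 A 23 nL compound transfer followed 12 hours of cell culture at 37 deg C; exposure then lasted 24 hr. Luciferase assay detection reagent was dispensed and plates read for luminescence after a 12 min room-temperature wait.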
# Starred values were filed as active, the others as inactive; i = inactive; ? = inconclusive; . = no result shown; [ ] = dose if it differs, or a comment. Unless noted, the call rests on the fitted dose curve; in most records, active means well fitted curve in the direction sought with a large enough effect; inconclusive means small, poorly fitted or top-dose-only effect, or another doubt; inactive means no such curve, though single readings can be large; an effect the other way counts as inactive or inconclusive. Potency means the concentration at half of the fitted maximal effect.
SMILES,Pin1 inh,GLP1R ag,GLP1R inv ag,Tb PGK inh,Tb PFK block,HEK293 tox
CNc1ccc(C(=O)CC(O)CCC(C)C2OC(=O)CC(O)CC(=O)CC(O)CC(O)CC(O)CC(O)CC3(O)CC(O)C(C(=O)OC)C(CC(O[C@@H]4OC(C)C(O)C(N)C4O)/C=C/C=C/C=C/C=C/C=C/C=C/C=C/C2C)O3)cc1 (stereo partly drawn),.,-2%,.,.,.,.
CC(C)CCOP(=O)(c1ccc(N(C)C)cc1)C(O)c1ccc(Cl)cc1Cl (stereo not drawn),-3%,6%,6.3µM*,-5%,-4%,?
Cn1c(O)c(/C=N/Nc2ccccc2)c(=O)n(C)c1=O,5%,9%,10µM*,5%,5%,?
COc1ccc(N2C(=O)/C(=C/c3ccc(C)o3)C(=O)NC2=S)cc1,4%,-1%,14%,-15%,-10%,5%
CCCOc1ccc(C(=O)Nc2ccc(-c3cc4ccccc4oc3=O)c(C)c2)cc1,11%,.,?,-1%,.,-13%
CCOC(=O)N1CCN(C(=O)Cn2ncc3c4ccccc4n(Cc4ccc(F)cc4)c3c2=O)CC1,9%,.,?,-1%,.,-25%
O=C(Nc1ccc(OC(F)(F)F)cc1)C1CCN(S(=O)(=O)c2cccs2)CC1,?,.,5µM*,5%,.,-26%
Cc1cc(C(=O)CCl)c(C)n1-c1c(C)n(C)n(-c2ccccc2)c1=O,1%,-5%,?,6%,-1%,?
CCCCCCOc1ccc(CN2CCN(CCO)CC2)cc1,-3%,-5%,2.5µM*,1%,-9%,5%
O=c1c2ccccc2[se]n1-c1ccccc1,-1%,7%,?,-2%,4.8µM*,0%
CCOc1cc(/C=C2\SC(=S)N(NC(=O)c3cccnc3)C2=O)ccc1O,?,2%,4%,-17%,-11%,11µM*
Cc1nn(C(C)(C)C)c(C)c1/C=N/OC(=O)Nc1ccc(Cl)c(Cl)c1,5%,-8%,?,i,17µM*,-8%
CCOc1cc(CNC(C)(C)CO)cc(Br)c1OCc1ccc(Cl)cc1Cl,5%,-16%,5µM*,11%,1%,?
CCn1cc(C(=O)NCCc2ccc(OC)c(OC)c2)c(=O)c2cc(S(=O)(=O)N(C)C3CCCCC3)ccc21,19%,-1%,?,-10%,.,-26%
Cc1cccc(Nc2nc(NCc3ccco3)c3ccccc3n2)c1,?,-12%,2.2µM*,-7%,-4%,?
Cc1ccc(S(=O)(=O)Oc2ccccc2C=C2C(=O)N(C)C(=O)N(C)C2=O)cc1,-3%,-10%,?,-1%,10%,-6%
O=C(NN=Cc1ccc(N(CCCl)CCCl)cc1)c1cccnc1,?,7%,?,1%,.,-14%
CC(OC(=O)COc1ccc(Nc2ccccc2)cc1)C(=O)N(C)c1ccccc1 (stereo not drawn),-1%,1%,?,-1%,-2%,-21%
Cc1cccc(NC(=O)Oc2ccc(Cl)c3cccnc23)c1,.,14%,10µM*,-2%,.,?
CCN1CCN(Cc2ccc(NC(=O)c3ccc(C)c(NC(=O)C(=O)c4c[nH]c5ccccc45)c3)cc2C(F)(F)F)CC1,13%,-7%,5.6µM*,2%,5%,?
C[C@@H]1O[C@@H](O[C@H]2C[C@@H](O)[C@]3(CO)[C@@H]4C(CC[C@]3(O)C2)[C@@]2(O)CC[C@H](C3COC(=O)C3)[C@@]2(C)C[C@H]4O)[C@H](O)[C@H](O)[C@H]1O (stereo partly drawn),2%,-10%,1µM*,-1%,-5%,?
CCOC(=O)[C@]12Cc3ccc(C)cc3[C@H]1N(C1CCCCC1)C(=O)c1cc(OC)ccc12,.,-12%,?,.,.,11µM*
CCn1nc(-c2ccccc2)nc2c(=O)n(C)c(=O)nc1-2,?,-26%,5µM*,?,-7%,?
CC1Oc2cc3c(-c4c(O)cc(O)c5c(O)c6c(cc45)OC(C)C(C)C6=O)c(O)cc(O)c3c(O)c2C(=O)C1C (stereo not drawn),?,0%,13µM*,-2%,5%,?
O=C(COc1ccc(Cl)cc1)N1CCN(Cc2ccc([N+](=O)[O-])cc2)CC1,-11%,-1%,?,-8%,-23%,-4%
SMILES,Pin1 inh,GLP1R ag,GLP1R inv ag,Tb PGK inh,Tb PFK block,HEK293 tox
O=C(NC(c1ccc(-c2ccccc2)cc1)c1cnccn1)C1CCN(Cc2ccc3c(c2)OCO3)CC1 (stereo not drawn),.,-12%,?,.,.,?
N#C/C(=C\c1cccc(NC(=O)c2ccccc2Cl)c1)C(=O)NCCc1ccccc1,38%,-5%,?,-4%,-7%,?
CCOC(=O)c1ccc(N=Cc2c(O)n(-c3ccc(OC)cc3)c(=S)[nH]c2=O)cc1,?,0%,-6%,i,-4%,-14%
O=C1NC(=S)N(c2ccc(F)cc2)C(=O)/C1=C\c1ccoc1,?,-1%,-13%,10µM*,-17%,9%
O=C(CN1CC(c2ccccc2)CC1=O)Nc1ccc(F)cc1 (stereo not drawn),0%,-4%,-5%,i,3%,2%
Cc1nc2c(=O)n(C)c(=O)nc-2n(C)n1,?,-27%,346%,?,-3%,2µM*
COc1ccc(/C=C/C(=O)Nc2ccc(C)cc2)cc1,4%,.,?,0%,.,3%
OC(Cc1cccc(Br)c1)c1ncc(-c2cccc(C(F)(F)F)c2)[nH]1 (stereo not drawn),.,-5%,?,.,.,?
CCC(C)[C@H]1CN=C(N)N1CCc1cc(C(F)(F)F)cc(C(F)(F)F)c1 (stereo partly drawn),3%,2%,?,-9%,-3%,?
O=C1CC(=O)N(c2cccc(Cl)c2)C(=O)N1,22%,1%,4%,.,9%,3%
COc1ccc(CCNc2oc(-c3ccc(OC)c(OC)c3)nc2P(=O)(OC)OC)cc1OC,1%,?,218%,4%,2%,11%
S=P(c1ccccc1)(c1ccccc1)c1c[nH]c2ccccc12,0%,.,.,.,.,.
Cc1ccc(C2(c3ccc(C)cc3)CC2C(=O)Nc2ccc([N+](=O)[O-])cc2O)cc1 (stereo not drawn),1%,-39%,4µM*,i,-1%,?
OC(c1cccc(Cl)c1)(c1cccc(Cl)c1)C1CN2CCC1CC2 (stereo not drawn),0%,10%,4µM*,i,0%,?
CCc1c(C2(O)CCCCC2)[nH]c2ccc(C(F)(F)F)cc12,?,8%,2.2µM*,5%,3%,?
